TDP1 cell noCPT: qHTS for Inhibitors of human tyrosyl-DNA phosphodiesterase 1 (TDP1): qHTS in cells in absence of CPT; DT40 Tdp1-/- hTDP1 cells, no CPT, ATP luminescence, 48 h; Potency, µM (series often up to 46.2 µM), for the others: at the top dose activity change, negative = growth inhibition, actives largely listed as inhibitors; 420,000 tested, 15% active; AID 686978, 2013; further: potency means the concentration at half of the fitted maximal effect; on the % scale 0 is the no-effect control and ±100 the full control effect; nearly all actives have a fitted effect of over 55% in size
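Growth of hTDP1-complemented DT40 Tdp1-knockout cells is measured by ATP luminescence after at least 48 hr compound exposure at 37 °C, with DMSO substituting for the 20 nM CPT used in the parallel screen.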
IL1B secr inh: inhibitors of inflammasome signaling (IL-1 beta secretion); THP-1 LPS/ATP IL-1B secretion, AlphaLISA, 16 h; stronger effect = lower value; activity change, % at 57.5 µM; 360,000 tested, 4.7% active; AID 743279; in the data active means activity change below about -50%; inconclusive means mostly about -30% to -49%; further: on the % scale 0 is the no-effect control and ±100 the full control effect
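Secreted IL-1B measured by AlphaLISA bead assay after 16 h compound exposure of THP-1 cells; compounds (final up to 57.5 uM) added 1 h before LPS (250 ng/mL) and ATP (1.25 mM) stimulation; lower signal means less secretion.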
ClpP mod: qHTS Assay for Activators of ClpP. purified B. subtilis ClpP, FRET peptide cleavage, 20 min. ATP-dependent Clp protease proteolytic subunit (Bacillus subtilis (strain 168)), P80244. Potency, µM (highest dose often 57.5 µM), without a hit: at the highest dose activity change, negative = active. 340,000 tested, 1.9% active; active means well fitted falling curve with a large enough effect; inconclusive means small, poorly fitted or top-dose-only effect; inactive means no such curve, though single readings can be large or run the other way; further: potency means the concentration at half of the fitted maximal effect; the source files actives as falling curves though it sought activators and does not explain the sign; nearly all actives have a fitted effect of over 65% in size
Target sequence (P80244 whole entry, looked up): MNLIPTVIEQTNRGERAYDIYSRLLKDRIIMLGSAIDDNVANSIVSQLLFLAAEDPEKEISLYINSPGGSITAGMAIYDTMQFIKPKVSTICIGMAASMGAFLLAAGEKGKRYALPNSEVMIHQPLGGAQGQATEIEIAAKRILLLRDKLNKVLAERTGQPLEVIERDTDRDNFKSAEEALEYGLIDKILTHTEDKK
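ClpP 10 microg/mL final, pH 8 Tris/KCl buffer with BSA, glycerol, Tween-20; compound pinned in; FRET-FV substrate; RT 20 min; Ex320/Em430; ΔFRET vs ADEP 5.8 microM, DMSO, no enzyme.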
DT40 TDP1 CPT: growth inhibition of DT40 Tdp1-/-;hTDP1 cells with camptothecin (screen for TDP1 inhibitors); 420,000 tested, 12% active; Potency, µM (titrated, usually from 46.2 µM), inactives show top-dose activity change, negative = growth inhibition, hits mostly inhibitors; chicken DT40 Tdp1-/-;hTDP1 cells + 20 nM CPT, ATP luminescence, 48 h; further: potency means the concentration at half of the fitted maximal effect; on the % scale 0 is the no-effect control and ±100 the full control effect; nearly all actives have a fitted effect of over 55% in size
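Cell growth measured by CellTiter-Glo luminescence after a minimum 48 h, 37 C compound exposure with 20 nM CPT in Tdp1-knockout DT40 cells stably expressing hTDP1, seeded 400/well; qHTS titration format.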
DRD3 agonist: activates the human D3 dopamine receptor; D3R DiscoveRx beta-arrestin cells, luminescence, 90 min; max activation, %; 410,000 tested, 0.58% active; AID 652048; in the data active means max activation above about 30%; further: 0% is about no effect
Target sequence (P35462 whole entry, looked up): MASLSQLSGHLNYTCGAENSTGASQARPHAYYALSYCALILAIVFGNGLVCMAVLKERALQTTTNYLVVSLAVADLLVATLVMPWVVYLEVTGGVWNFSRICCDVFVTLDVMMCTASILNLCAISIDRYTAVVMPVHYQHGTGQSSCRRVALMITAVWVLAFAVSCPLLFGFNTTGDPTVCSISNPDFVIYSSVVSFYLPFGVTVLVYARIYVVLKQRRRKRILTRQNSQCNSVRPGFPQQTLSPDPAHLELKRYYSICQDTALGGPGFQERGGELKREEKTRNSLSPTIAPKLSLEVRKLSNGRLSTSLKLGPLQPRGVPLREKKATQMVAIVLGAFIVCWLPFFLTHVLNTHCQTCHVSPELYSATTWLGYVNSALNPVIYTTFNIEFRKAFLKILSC
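Cells at 1500/well, incubated overnight, then treated with pinned compounds (dopamine as control) for 90 min at 37 degrees C. DiscoveRx reagent added for 30 - 60 minutes at room temperature; luminescence read.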
DRD3 antagonist: D3 dopamine receptor (human) antagonism; P35462; D3R cells, DiscoveRx beta-arrestin luminescence, antagonist mode; stronger effect = lower value; max response, negative = inhibition, %; 360,000 tested, 2.5% active; in the data active means max response below about -50%; inconclusive means no clear call, values can overlap the other calls; further: on the % scale 0 is the no-effect control and ±100 the full control effect
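Cells expressing the human receptor were seeded at 1500 cells/well, incubated overnight at 37 degrees C in 5% CO2, then exposed to library compounds with dopamine controls for 90 minutes at 37 degrees C before luminescent detection.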
Active calls of the source: *; u = inconclusive; x = no result given; ! = repeats disagree; [ ] = remark or other dose. Hits are enriched below; roughly 21% of the tested compounds scored in any of these assays. Unless noted, the call rests on the fitted dose curve; in most records, active means well fitted inhibition curve with a large enough effect; inconclusive means small, poorly fitted or top-dose-only effect; inactive means flat fitted curve, though single readings scatter.

SMILES	TDP1 cell noCPT	IL1B secr inh	ClpP mod	DT40 TDP1 CPT	DRD3 agonist	DRD3 antagonist
COc1ccc(Cl)cc1NC(=O)CCN1C(=O)c2ccccc2Sc2ncccc21	u	x	-0.9%	u	-4.0	x
Cn1c(SCc2ccccc2F)nc2ccccc2c1=O	u	-19.3	-1.1%	-12.7%	2.7	1.3
O=C(O)c1ccc(CSc2nnc(-c3ccc(Cl)cc3)o2)cc1	2.9%	46.9	0.4%	3.0%	3.2	8.7
CCC1(c2ccccc2)NC(=O)N(CC(=O)Nc2ccc3c(C)cc(=O)oc3c2)C1=O (configuration not stated)	u	0.3	u	u	11.4	1.5
CC(=O)Nc1cccc(-c2ccnc3c2CC(C(=O)Nc2cccc(Oc4ccccc4)c2)O3)c1 (configuration not stated)	u	-8.2	-13.4%	u	2.6	8.8
COCCn1c(=O)[nH]c2cc(C(=O)NCCN3CCN(c4cccc(Cl)c4)CC3)ccc2c1=O	3.26µM*	21.9	-14.5%	14.6µM*	6.2	u
CCOC(=O)CSc1nnc(-c2c[nH]c3ccccc23)o1	7.2%	-92.8*	-2.0%	16.1%	0.3	-2.3
Cc1noc2nc(C(=O)O)nc(N3CCCCC3)c12	u	x	-4.5%	u	-3.2	x
Cc1cccc(CNc2ccnc(-c3ccccc3CN(C)C)n2)c1	7.31µM*	x	x	13µM*	x	x
COc1cc(/C=C/C(=O)OCC(=O)N2CCCC2)ccc1OCC#N	14.3%	-7.0	-12.6%	-7.5%	1.4	-11.3
O=C(O[C@H]1[C@H](Cc2ccccc2)NS(=O)(=O)[C@H]2C[C@@H]3C=C[C@]12O3)c1ccccc1Br	u	x	2.0%	u	x	x
CCCC(c1nnnn1C1CCCC1)N1CCN(c2ccccc2F)CC1 (configuration not stated)	23.1µM*	1.2	1.6%	u	-8.1	-19.2
Cc1c(NC(=O)CN2C(=O)c3ccccc3S2(=O)=O)c(=O)n(-c2ccccc2)n1C	3.3%	24.1	0.9%	-21.6%	9.3	-54.9*
O=C(c1ccc([N+](=O)[O-])o1)N1CCN(c2nc3ccc(F)cc3s2)CC1	23.1µM*	-16.4	x	20.6µM*	-0.4	0.2
CCOC(=O)C1CCC(CN(Cc2c(Cl)cccc2Cl)S(=O)(=O)c2ccc(Cl)cc2)CC1 (configuration not stated)	20.6µM*	x	-1.5%	u	-1.2	x
c1ccc(CN2CCC3CC2c2ccc(N4CCOCC4)cc23)cc1 (configuration not stated)	-29.9%	2.8	-3.1%	-9.5%	-0.4	-9.2
COc1cccc(NC(=O)CN(C)C(=O)c2cn(-c3ccccc3)nc2-c2cccnc2)c1	u	0.0	0.9%	u	5.8	-19.7
COc1ccc(C(C[N+](=O)[O-])c2c(-c3ccccc3)cc3ccccn23)cc1OC (configuration not stated)	14.6µM*	-16.5	52.1%	7.31µM*	-7.1	u
COc1cccc(CN(C)C(=O)CCN=C2NS(=O)(=O)c3ccccc32)c1	-12.1%	45.5	0.6%	-17.3%	-12.2	-3.1
COc1cc2ccccc2ccc1=NO	11.6µM*	u	x	16.4µM*	2.8	1.1
CC1CCC(C(C)C)C(OC(=O)COC(=O)c2cc(O)ccc2N)C1 (configuration not stated)	u	-80.4*	u	u	7.7	41.5
CC(C)C[C@H]1CNC(=S)N1C[C@H]1CCCN1C[C@H](Cc1ccc(O)cc1)N1C[C@H](Cc2ccc(O)cc2)N(CCc2ccccc2)C1=S	u	u	-2.9%	u	-12.8	u
CCc1ccc(NC(=O)C2CCCN2S(=O)(=O)c2ccc3c(c2)n(C)c(=O)c(=O)n3C)cc1 (configuration not stated)	-1.9%	-12.6	u	-28.6%	-2.7	4.8
C(=C\c1ccccc1)/CN1CCN(C(c2ccnc3ccccc23)c2nnnn2C2CCCC2)CC1 (configuration not stated)	14.6µM*	-28.7	-6.4%	u	-9.9	-29.2
Cc1cccc(C)c1NC(=O)C(c1ccc(Cl)cc1Cl)N1CCCCC1 (configuration not stated)	29.1µM*	u	-3.0%	18.4µM*	0.9	-14.3
SMILES	TDP1 cell noCPT	IL1B secr inh	ClpP mod	DT40 TDP1 CPT	DRD3 agonist	DRD3 antagonist
CCOC(=O)c1ccc(NC(=O)CSc2nc3cc4ccccc4cc3[nH]2)cc1	18.4µM*	x	4.2%	23.1µM*	8.5	x
COc1ccc(/C=C(\C#N)C(=O)Nc2cc(C)c(Cl)cc2OC)cc1O	-26.0%	-20.3	0.6%	u	0.2	19.5
O/N=C/c1ccccc1OCc1ccc(Cl)cc1	0.5%	-95.8*	-2.8%	-3.1%	-7.5	7.8
COC(=O)c1ccc(C(=O)OC)c(NC(=O)c2ccc(-c3ccccc3)s2)c1	-14.7%	x	-21.7%	-3.8%	-5.6	x
COC(=O)c1cnn(-c2ccc(F)cc2F)c1/C=N/NC(N)=S	u	10.1	-0.9%	u	-3.6	-5.5
CCC(C)c1ccc(OCc2ccc(C(=O)O)o2)cc1 (configuration not stated)	8.1%	17.5	-0.2%	1.4%	1.0	-1.2
CC(=O)NC(=S)Nc1cc(C(F)(F)F)ccc1N1CCOCC1	u	-61.3*	2.2%	-7.1%	2.5	23.0
O=C(Nc1sc2c(c1C(=O)NCCO)CCCC2)c1ccco1	-5.3%	-59.2*	x	-6.9%	17.0	25.3
Cc1ccc(-c2nc3nc(C)cc(N4CCN(c5cccc(C)c5C)CC4)n3n2)cc1	-3.9%	x	0.7%	27.5%	-10.0	x
O=C1c2cccc3cccc(c23)C(=O)C1(O)O	2.31µM*	-93.8*	u	1.03µM*	-11.9	u
CC(C)OCCCn1c(=O)c2ccccc2n2c(-c3cc(Cl)ccc3O)nnc12	18.4µM*	x	-0.6%	u	4.9	x
COc1cccc(/C=C2\SC(=S)N(CCC(=O)NNC(=O)c3ccccc3OC)C2=O)c1	-13.2%	39.2	x	-4.9%	5.0	1.5

High-throughput results as filed in PubChem.
